Reference: paper PMC11006913

The sequences below were run against HOXC10 (Homo sapiens, UniProt Q9NYD6 254-340) (assay: PBM; 200 nM protein, PBS). Conditions: dsDNA, one strand shown.
HOXC10, sequence (Q9NYD6 254-340): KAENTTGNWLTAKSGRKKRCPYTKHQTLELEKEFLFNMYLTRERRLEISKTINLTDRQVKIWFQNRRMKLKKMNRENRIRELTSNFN
For GTCGTTAA, the binding signal was 12.5 upbm affinity estimate (log intensity, higher = more binding, comparable within an allelic series).
With TCGTAAAA the binding signal was 12.8 upbm affinity estimate (log intensity, higher = more binding, comparable within an allelic series).
TCATAAAA was tested, and the binding signal was 12.8 upbm affinity estimate (log intensity, higher = more binding, comparable within an allelic series).
With CTCGTAAA the binding signal was 12.6 upbm affinity estimate (log intensity, higher = more binding, comparable within an allelic series).
With CATTAAAA the binding signal was 12.1 upbm affinity estimate (log intensity, higher = more binding, comparable within an allelic series).
In the case of CCATAAAA, the binding signal is reported as 13 upbm affinity estimate (log intensity, higher = more binding, comparable within an allelic series).
CATTAAAC was tested, and the binding signal was 12.2 upbm affinity estimate (log intensity, higher = more binding, comparable within an allelic series).
In the case of CATAAAAG, the binding signal is reported as 12.4 upbm affinity estimate (log intensity, higher = more binding, comparable within an allelic series).
For AATTTTAT, the binding signal was 12.3 upbm affinity estimate (log intensity, higher = more binding, comparable within an allelic series).
For ACCATAAA, the binding signal was 12.3 upbm affinity estimate (log intensity, higher = more binding, comparable within an allelic series).
In the case of ATAATAAA, the binding signal is reported as 12.5 upbm affinity estimate (log intensity, higher = more binding, comparable within an allelic series).
CATAAAAC was tested, and the binding signal was 12.6 upbm affinity estimate (log intensity, higher = more binding, comparable within an allelic series).
With ATTTATGA the binding signal was 12.4 upbm affinity estimate (log intensity, higher = more binding, comparable within an allelic series).
TCGTTAAA was tested, and the binding signal was 12.4 upbm affinity estimate (log intensity, higher = more binding, comparable within an allelic series).
In the case of TAATAAAA, the binding signal is reported as 13 upbm affinity estimate (log intensity, higher = more binding, comparable within an allelic series).
With ACTATAAA the binding signal was 12.1 upbm affinity estimate (log intensity, higher = more binding, comparable within an allelic series).
In the case of CATAAAAA, the binding signal is reported as 12.6 upbm affinity estimate (log intensity, higher = more binding, comparable within an allelic series).

What follows are sequences tested against ALX4 (Homo sapiens, UniProt Q9H161 200-286, Q225E) (assay: PBM; 200 nM protein, PBS). Conditions: dsDNA, one strand shown.
ALX4, sequence (Q9H161 200-286 Q225E): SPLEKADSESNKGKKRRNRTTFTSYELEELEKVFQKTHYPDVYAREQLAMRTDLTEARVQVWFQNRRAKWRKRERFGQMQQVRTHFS
With AATAAAAA the binding signal was 10.9 upbm affinity estimate (log intensity, higher = more binding, comparable within an allelic series).
CCTTGCAG was tested, and the binding signal was 8.04 upbm affinity estimate (log intensity, higher = more binding, comparable within an allelic series).
With TAATAAAA the binding signal was 11.8 upbm affinity estimate (log intensity, higher = more binding, comparable within an allelic series).

These sequences were tested against HOXB9 (Homo sapiens, UniProt P17482 171-250) (assay: PBM; 200 nM protein, PBS). Conditions: dsDNA, one strand shown.
HOXB9, sequence (P17482 171-250): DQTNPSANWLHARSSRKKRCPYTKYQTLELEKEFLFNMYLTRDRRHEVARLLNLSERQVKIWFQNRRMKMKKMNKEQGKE
With ATCGTAAA the binding signal was 11.9 upbm affinity estimate (log intensity, higher = more binding, comparable within an allelic series).
In the case of GTCGTAAA, the binding signal is reported as 12.6 upbm affinity estimate (log intensity, higher = more binding, comparable within an allelic series).
In the case of GCTATAAA, the binding signal is reported as 12 upbm affinity estimate (log intensity, higher = more binding, comparable within an allelic series).
CTCATAAA was tested, and the binding signal was 11.9 upbm affinity estimate (log intensity, higher = more binding, comparable within an allelic series).
In the case of CTATTAAA, the binding signal is reported as 11.9 upbm affinity estimate (log intensity, higher = more binding, comparable within an allelic series).
With ATAAAACA the binding signal was 11.8 upbm affinity estimate (log intensity, higher = more binding, comparable within an allelic series).
With ACAATAAA the binding signal was 12 upbm affinity estimate (log intensity, higher = more binding, comparable within an allelic series).
ACATAAAA was tested, and the binding signal was 12.3 upbm affinity estimate (log intensity, higher = more binding, comparable within an allelic series).
In the case of ATCATAAA, the binding signal is reported as 11.9 upbm affinity estimate (log intensity, higher = more binding, comparable within an allelic series).
CTATAAAA was tested, and the binding signal was 12.2 upbm affinity estimate (log intensity, higher = more binding, comparable within an allelic series).
With CTAATAAA the binding signal was 11.9 upbm affinity estimate (log intensity, higher = more binding, comparable within an allelic series).
For GTTTATTA, the binding signal was 11.7 upbm affinity estimate (log intensity, higher = more binding, comparable within an allelic series).
CCCTCACC was tested, and the binding signal was 8.28 upbm affinity estimate (log intensity, higher = more binding, comparable within an allelic series).
For CGCCACCG, the binding signal was 8.3 upbm affinity estimate (log intensity, higher = more binding, comparable within an allelic series).
In the case of AATAAAAA, the binding signal is reported as 11.9 upbm affinity estimate (log intensity, higher = more binding, comparable within an allelic series).
With ATTTTATG the binding signal was 12.5 upbm affinity estimate (log intensity, higher = more binding, comparable within an allelic series).
For GCCATAAA, the binding signal was 12.2 upbm affinity estimate (log intensity, higher = more binding, comparable within an allelic series).
For CCTTGCAG, the binding signal was 8.41 upbm affinity estimate (log intensity, higher = more binding, comparable within an allelic series).
For GTCATAAA, the binding signal was 12.5 upbm affinity estimate (log intensity, higher = more binding, comparable within an allelic series).
CCGCCTGC was tested, and the binding signal was 8.24 upbm affinity estimate (log intensity, higher = more binding, comparable within an allelic series).
GTCGTTAA was tested, and the binding signal was 11.8 upbm affinity estimate (log intensity, higher = more binding, comparable within an allelic series).
TCGTAAAA was tested, and the binding signal was 12.6 upbm affinity estimate (log intensity, higher = more binding, comparable within an allelic series).
TCATAAAA was tested, and the binding signal was 12.4 upbm affinity estimate (log intensity, higher = more binding, comparable within an allelic series).
For CTCGTAAA, the binding signal was 12 upbm affinity estimate (log intensity, higher = more binding, comparable within an allelic series).
CATTAAAA was tested, and the binding signal was 12 upbm affinity estimate (log intensity, higher = more binding, comparable within an allelic series).
With CCATAAAA the binding signal was 12.8 upbm affinity estimate (log intensity, higher = more binding, comparable within an allelic series).
For CATTAAAC, the binding signal was 11.8 upbm affinity estimate (log intensity, higher = more binding, comparable within an allelic series).
In the case of CATAAAAG, the binding signal is reported as 12 upbm affinity estimate (log intensity, higher = more binding, comparable within an allelic series).
With AATTTTAT the binding signal was 11.9 upbm affinity estimate (log intensity, higher = more binding, comparable within an allelic series).
ACCATAAA was tested, and the binding signal was 11.9 upbm affinity estimate (log intensity, higher = more binding, comparable within an allelic series).
With ATAATAAA the binding signal was 11.9 upbm affinity estimate (log intensity, higher = more binding, comparable within an allelic series).
CATAAAAC was tested, and the binding signal was 12.4 upbm affinity estimate (log intensity, higher = more binding, comparable within an allelic series).
In the case of CCTAGGGC, the binding signal is reported as 8.37 upbm affinity estimate (log intensity, higher = more binding, comparable within an allelic series).
ATTTATGA was tested, and the binding signal was 11.8 upbm affinity estimate (log intensity, higher = more binding, comparable within an allelic series).
TCGTTAAA was tested, and the binding signal was 11.7 upbm affinity estimate (log intensity, higher = more binding, comparable within an allelic series).
For TAATAAAA, the binding signal was 12.6 upbm affinity estimate (log intensity, higher = more binding, comparable within an allelic series).
ACTATAAA was tested, and the binding signal was 11.7 upbm affinity estimate (log intensity, higher = more binding, comparable within an allelic series).
In the case of CATAAAAA, the binding signal is reported as 12.4 upbm affinity estimate (log intensity, higher = more binding, comparable within an allelic series).

Each sequence was assayed against HOXC9 (Homo sapiens, UniProt P31274 178-260) (assay: PBM; 200 nM protein, PBS). Conditions: dsDNA, one strand shown.
HOXC9, sequence (P31274 178-260): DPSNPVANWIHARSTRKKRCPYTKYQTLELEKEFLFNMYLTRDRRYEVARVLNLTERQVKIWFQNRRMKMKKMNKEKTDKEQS
For ATCGTAAA, the binding signal was 12.9 upbm affinity estimate (log intensity, higher = more binding, comparable within an allelic series).
For GTCGTAAA, the binding signal was 13.3 upbm affinity estimate (log intensity, higher = more binding, comparable within an allelic series).
In the case of GCTATAAA, the binding signal is reported as 12.8 upbm affinity estimate (log intensity, higher = more binding, comparable within an allelic series).
For CTCATAAA, the binding signal was 12.8 upbm affinity estimate (log intensity, higher = more binding, comparable within an allelic series).
In the case of CTATTAAA, the binding signal is reported as 12.8 upbm affinity estimate (log intensity, higher = more binding, comparable within an allelic series).
With ATAAAACA the binding signal was 12.5 upbm affinity estimate (log intensity, higher = more binding, comparable within an allelic series).
In the case of ACAATAAA, the binding signal is reported as 12.9 upbm affinity estimate (log intensity, higher = more binding, comparable within an allelic series).
For ACATAAAA, the binding signal was 13 upbm affinity estimate (log intensity, higher = more binding, comparable within an allelic series).
In the case of ATCATAAA, the binding signal is reported as 12.8 upbm affinity estimate (log intensity, higher = more binding, comparable within an allelic series).
CTATAAAA was tested, and the binding signal was 12.9 upbm affinity estimate (log intensity, higher = more binding, comparable within an allelic series).
In the case of CTAATAAA, the binding signal is reported as 12.7 upbm affinity estimate (log intensity, higher = more binding, comparable within an allelic series).
With GTTTATTA the binding signal was 12.6 upbm affinity estimate (log intensity, higher = more binding, comparable within an allelic series).
With CCCTCACC the binding signal was 9.44 upbm affinity estimate (log intensity, higher = more binding, comparable within an allelic series).
CGCCACCG was tested, and the binding signal was 9.81 upbm affinity estimate (log intensity, higher = more binding, comparable within an allelic series).
For AATAAAAA, the binding signal was 12.6 upbm affinity estimate (log intensity, higher = more binding, comparable within an allelic series).
With ATTTTATG the binding signal was 13.1 upbm affinity estimate (log intensity, higher = more binding, comparable within an allelic series).
GCCATAAA was tested, and the binding signal was 12.9 upbm affinity estimate (log intensity, higher = more binding, comparable within an allelic series).
In the case of CCTTGCAG, the binding signal is reported as 9.66 upbm affinity estimate (log intensity, higher = more binding, comparable within an allelic series).
GTCATAAA was tested, and the binding signal was 13.1 upbm affinity estimate (log intensity, higher = more binding, comparable within an allelic series).
In the case of ATCGTTAA, the binding signal is reported as 12.6 upbm affinity estimate (log intensity, higher = more binding, comparable within an allelic series).
For CCGCCTGC, the binding signal was 9.64 upbm affinity estimate (log intensity, higher = more binding, comparable within an allelic series).
With GTCGTTAA the binding signal was 12.8 upbm affinity estimate (log intensity, higher = more binding, comparable within an allelic series).
For TCGTAAAA, the binding signal was 13.2 upbm affinity estimate (log intensity, higher = more binding, comparable within an allelic series).
TCATAAAA was tested, and the binding signal was 13.1 upbm affinity estimate (log intensity, higher = more binding, comparable within an allelic series).
With CTCGTAAA the binding signal was 12.9 upbm affinity estimate (log intensity, higher = more binding, comparable within an allelic series).
With CATTAAAA the binding signal was 12.7 upbm affinity estimate (log intensity, higher = more binding, comparable within an allelic series).
For CCATAAAA, the binding signal was 13.4 upbm affinity estimate (log intensity, higher = more binding, comparable within an allelic series).
In the case of CATTAAAC, the binding signal is reported as 12.6 upbm affinity estimate (log intensity, higher = more binding, comparable within an allelic series).
In the case of CATAAAAG, the binding signal is reported as 12.8 upbm affinity estimate (log intensity, higher = more binding, comparable within an allelic series).
For AATTTTAT, the binding signal was 12.7 upbm affinity estimate (log intensity, higher = more binding, comparable within an allelic series).
With ACCATAAA the binding signal was 12.8 upbm affinity estimate (log intensity, higher = more binding, comparable within an allelic series).
ATAATAAA was tested, and the binding signal was 12.7 upbm affinity estimate (log intensity, higher = more binding, comparable within an allelic series).
For CATAAAAC, the binding signal was 13.1 upbm affinity estimate (log intensity, higher = more binding, comparable within an allelic series).
CCTAGGGC was tested, and the binding signal was 9.6 upbm affinity estimate (log intensity, higher = more binding, comparable within an allelic series).
In the case of ATTTATGA, the binding signal is reported as 12.7 upbm affinity estimate (log intensity, higher = more binding, comparable within an allelic series).
TCGTTAAA was tested, and the binding signal was 12.7 upbm affinity estimate (log intensity, higher = more binding, comparable within an allelic series).
With TAATAAAA the binding signal was 13.2 upbm affinity estimate (log intensity, higher = more binding, comparable within an allelic series).
ACTATAAA was tested, and the binding signal was 12.6 upbm affinity estimate (log intensity, higher = more binding, comparable within an allelic series).
In the case of CATAAAAA, the binding signal is reported as 13 upbm affinity estimate (log intensity, higher = more binding, comparable within an allelic series).
